Only some compounds are listed: those with a hit (about 10% of all), similar ones and a draw of the others.
HP1b binding inh: blocks HP1-beta chromodomain binding to methylated histone tails | AlphaScreen HP1-beta / biotin-H3K9me3 peptide binding | Potency, µM (series often up to 114 µM), without a hit: top-dose activity change, negative = inhibition, usual class: inhibitors | 390,000 compounds, 0.56% hits | AID 540317; also: potency is read from the fitted curve at half-maximal effect; nearly all actives have a fitted effect of over 70% in size
Target sequence (P83916 whole entry, looked up): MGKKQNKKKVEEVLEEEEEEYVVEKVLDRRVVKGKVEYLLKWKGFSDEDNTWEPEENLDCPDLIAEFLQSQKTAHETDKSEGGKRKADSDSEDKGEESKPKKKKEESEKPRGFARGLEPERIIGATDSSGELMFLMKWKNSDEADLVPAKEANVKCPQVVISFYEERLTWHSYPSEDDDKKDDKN
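Compound inhibition of the preformed complex between 50 nM HP1-beta and 50 nM biotinylated H3K9me3 peptide was read by AlphaScreen. Buffer was PBS pH 7.4 with 0.01% Tween-20. Incubations ran 30 min at room temperature, with 10 ug/mL donor/acceptor beads.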
G9a inh: G9a (human) methyltransferase inhibition | 350,000 compounds, 8.8% hits | G9a H3K9 monomethylation, AlphaScreen, 2 h | Potency, µM (series often up to 102 µM), inactives show at the highest dose activity, negative = inhibition, most hits filed as inhibitors | AID 504332; also: potency is read from the fitted curve at half-maximal effect; % is scaled to controls: 0 for no effect and ±100 for the full control effect; nearly all actives have a fitted effect of over 75% in size
Target sequence (Q96KQ7 913-1193 limits assumed): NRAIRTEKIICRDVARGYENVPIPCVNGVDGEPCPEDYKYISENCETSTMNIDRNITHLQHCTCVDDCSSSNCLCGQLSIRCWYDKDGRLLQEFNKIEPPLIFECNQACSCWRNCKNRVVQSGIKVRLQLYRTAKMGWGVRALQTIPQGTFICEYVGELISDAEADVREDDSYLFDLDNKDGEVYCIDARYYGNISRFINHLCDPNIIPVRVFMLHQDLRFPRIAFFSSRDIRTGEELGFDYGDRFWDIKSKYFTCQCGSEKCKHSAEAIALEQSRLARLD
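Methyltransferase reactions run at room temperature for 2 h (20 nM enzyme, 500 nM biotin-H3K9 peptide, 20 uM SAM) after a 15 min compound preincubation; product detected by AlphaScreen beads and anti-H3K9me1 antibody.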
Six1-Eya2 blk: Six1/Eya2 interaction inhibition | Q15475+O00167 | AlphaScreen GST-Six1/His-Eya2 binding, biochemical; hits give low values | activity change, % (concentration not given with the values) | 360,000 compounds, 0.56% hits | AID 651725; in the data active = activity change below about -65%; inconclusive = mostly about -30% to -63%; also: % is scaled to controls: 0 for no effect and ±100 for the full control effect
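AlphaScreen luminescence read after one hour at 37 °C in darkness. Pin-transferred compounds met GST-Six1 and His-Eya2 protein (5X stock 250 nM/500 nM) plus glutathione donor and Ni-chelate acceptor beads (5X, 50 ug/mL).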
BAZ2B inh: blocks human BAZ2B | Potency, µM (top dose mostly 114 µM), for inactives: at the highest dose activity change, negative = inhibition, most hits filed as inhibitors | 360,000 compounds, 4.4% hits | AlphaScreen BAZ2B-H3K14Ac peptide displacement | AID 504333 | Q9UIF8; also: potency is read from the fitted curve at half-maximal effect; % is scaled to controls: 0 for no effect and ±100 for the full control effect; nearly all actives have a fitted effect of over 60% in size
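AlphaScreen displacement: compounds (up to 110uM) incubated 30 min at room temperature with a preformed 50 nM BAZ2B/50 nM biotinylated H3K14Ac peptide complex in PBS pH 7.4 with Tween-20. Donor and acceptor beads at 10 ug/mL final added, 20 min light-protected before reading.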
JMJD2A Tudor inh: inhibitors of human JMJD2A Tudor domain; O75164; AlphaScreen JMJD2A-Tudor / H3K4me3 peptide binding; Potency, µM (highest dose often 114 µM), for inactives: top-dose activity change, negative = inhibition, hits mostly inhibitors; 390,000 compounds, 4.4% hits; AID 504339; also: potency is read from the fitted curve at half-maximal effect; % is scaled to controls: 0 for no effect and ±100 for the full control effect; nearly all actives have a fitted effect of over 50% in size
CtBP-E1A blk: inhibitors of CtBP/E1A interaction; AlphaScreen GST-E1A/His-CtBP binding, 1536-well; hits give low values; activity change, % (concentration not given with the values); 340,000 compounds, 0.49% hits; AID 651724; in the data active = activity change below about -65%; inconclusive = mostly about -30% to -63%; also: % is scaled to controls: 0 for no effect and ±100 for the full control effect
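GST-E1A and His-tagged CtBP (125 nM each as 5X stock) were preincubated with pin-transferred compound for 2 h at 37 °C in the dark, then glutathione donor and nickel acceptor beads were added for 1 h before AlphaScreen reading.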
Active calls of the source: *; ! = not confirmed by another sample; [ ] = another dose, or the depositor's remark. Unless noted, calls follow the shape of the dose curve; as a rule, active = well fitted inhibition curve with a large enough effect; inconclusive = small, poorly fitted or top-dose-only effect; inactive = no such curve, though single readings can be large or run the other way.

`O=C(NC(=S)NNC(=O)c1ccc(Cl)cc1Cl)c1cccnc1` gave HP1b binding inh -13.3%, G9a inh 2.24µM*, Six1-Eya2 blk 0.1, BAZ2B inh 5.0%, JMJD2A Tudor inh 44.7µM* and CtBP-E1A blk -9.6.
Cc1ccc(-n2nc(C(=O)c3ccccc3)n3c(=O)c(Cc4ccccc4)nnc23)cc1 was read as HP1b binding inh 5.6%, Six1-Eya2 blk -19.6, JMJD2A Tudor inh -20.1% and CtBP-E1A blk -26.4.
For CCCCNc1nc(Oc2ccc(OCCC)nn2)nc(N(C)C)n1 the results were HP1b binding inh 37.5%, G9a inh -3.6%[59 µM], BAZ2B inh -3.2% and JMJD2A Tudor inh -7.9%.
`Cc1cc(NC(=O)CSc2nnc(Nc3ccccc3C)s2)no1` gave HP1b binding inh -14.8%, G9a inh inconclusive, Six1-Eya2 blk -1.2, BAZ2B inh -20.3%, JMJD2A Tudor inh 0.0%[11.4 µM] and CtBP-E1A blk 6.7.
`Fc1cccc(/C=N/Nc2nncc3ccccc23)c1` gave HP1b binding inh 17.4%, G9a inh 11.2%, Six1-Eya2 blk -18.4, BAZ2B inh -33.9% and JMJD2A Tudor inh 20µM*.
O=C(NCc1ccccc1)c1ccc2nc(-c3ccco3)c(-c3ccco3)nc2c1 was read as HP1b binding inh -94.1%, G9a inh 1.78µM*, Six1-Eya2 blk inconclusive, BAZ2B inh 50.1µM*, JMJD2A Tudor inh 20µM* and CtBP-E1A blk -22.6.
N#CCCn1c(=O)c(CCc2ccccc2)nc2cnc(N3CCOCC3)nc21 was read as G9a inh -6.6%[12.7 µM].
Screening COc1ccccc1NC(=O)CSc1nnc2c3ccccc3n(C(C)C)c2n1 returned HP1b binding inh 6.5%, G9a inh -2.5%[59 µM], BAZ2B inh -16.0% and JMJD2A Tudor inh -11.8%.
O=C(NC1CC1)c1ccc2nc(-c3ccco3)c(-c3ccco3)nc2c1 was read as HP1b binding inh 22.4µM* and JMJD2A Tudor inh 20µM*.
CCCNC(=O)Nc1nc(C(N)c2ccc(OC)cc2)cs1 (centres undefined) was read as Six1-Eya2 blk -65.5* and CtBP-E1A blk inconclusive.
Cc1cc(N2CCCC2)nc2ccc(NC(=S)NCCCN3CCC(C)CC3)cc12 was read as HP1b binding inh 6.8%, G9a inh 50.1µM*, Six1-Eya2 blk -5.3, JMJD2A Tudor inh -32.2% and CtBP-E1A blk -4.6.
CN(C)c1ccc(N=Cc2cccn2C)cc1 was read as HP1b binding inh -33.9%, G9a inh 8.91µM*, Six1-Eya2 blk inconclusive, BAZ2B inh 20µM*, JMJD2A Tudor inh 50.1µM* and CtBP-E1A blk inconclusive.
`Nc1ncnc2c1ccn2[C@H]1CN(Cc2ccc(Cl)cc2)C[C@@H](CO)O1` gave Six1-Eya2 blk -1.7 and CtBP-E1A blk -0.2.
Screening COc1ccccc1Nc1nc(-c2sc(NC(=O)CC(C)C)nc2C)cs1 returned HP1b binding inh -16.7%, G9a inh inconclusive, Six1-Eya2 blk 0.6, BAZ2B inh -15.8%, JMJD2A Tudor inh inconclusive and CtBP-E1A blk -20.9.
Screening Cc1ccc(C2C3=C(CC(C)(C)CC3=O)NC3=C2C(=O)c2ccccc23)cc1 (centres undefined) returned HP1b binding inh inconclusive, G9a inh 14.1µM*, Six1-Eya2 blk inconclusive, BAZ2B inh 31.6µM*, JMJD2A Tudor inh 50.1µM* and CtBP-E1A blk inconclusive.
`COCCN(C/C=C/c1ccccc1)C/C=C/c1ccccc1` gave HP1b binding inh inconclusive, G9a inh 7.08µM*, Six1-Eya2 blk 6.3, BAZ2B inh inconclusive, JMJD2A Tudor inh 1µM* and CtBP-E1A blk 5.2.
CCOC(=O)c1c(C)[nH]c(CCC(=O)NCc2cccc(C)c2)c1C was read as HP1b binding inh 25.7%[57 µM], G9a inh -0.1%[59 µM], BAZ2B inh -13.6% and JMJD2A Tudor inh -10.1%.
`O=C(/C=C\Nc1cccc(F)c1)c1cccs1` gave HP1b binding inh 85.4%, G9a inh -6.6%[59 µM], Six1-Eya2 blk -2.1, BAZ2B inh 16.0%, JMJD2A Tudor inh -0.7%[11.4 µM] and CtBP-E1A blk 9.7.
Screening COc1ccc(C)c2sc(N(CCN(C)C)C(=O)c3ccc4ccccc4c3)nc12 returned HP1b binding inh -15.8%, G9a inh 50.1µM*, Six1-Eya2 blk -20.6, BAZ2B inh inconclusive, JMJD2A Tudor inh inconclusive and CtBP-E1A blk -16.4.
Cc1ccc(C)c(NS(=O)(=O)c2cc3c(cc2C)n(C)c(=O)c(=O)n3C)c1 was read as HP1b binding inh 16.3%, G9a inh 8.8%[59 µM], BAZ2B inh 1.6% and JMJD2A Tudor inh -13.9%.
`COc1ccc(Nc2oc(/C=C/c3cc(OC)c(OC)c(OC)c3)nc2C#N)cc1` gave HP1b binding inh 17.0%, G9a inh -7.6%[59 µM], BAZ2B inh -27.6% and JMJD2A Tudor inh -0.9%.
For COC1=C(Nc2ccc(OC)cc2)C(=O)C(OC)=C(Nc2ccc(OC)cc2)C1=O the results were HP1b binding inh 10.9%, Six1-Eya2 blk -3.9, JMJD2A Tudor inh -12.3% and CtBP-E1A blk -10.5.
Screening Fc1ccccc1C(NCCc1ccc(Cl)cc1)c1nnc(-c2ccccc2)o1 (centres undefined) returned HP1b binding inh 78.3%, G9a inh 90.9%[59 µM], BAZ2B inh 26.0% and JMJD2A Tudor inh 51.4%.
For COc1ccc(Cl)cc1NC(=O)CNCc1cccs1 the results were HP1b binding inh inconclusive, G9a inh 0.6%, Six1-Eya2 blk 10.5, BAZ2B inh 70.8µM* and JMJD2A Tudor inh 4.47µM*.
`CCCCN(CCCNC(=O)CN1N=C(c2ccc(C)cc2)CCC1=O)c1ccccc1` gave HP1b binding inh inconclusive, G9a inh 14.1µM*, BAZ2B inh 20µM* and JMJD2A Tudor inh 39.8µM*.
For COC(=O)c1ccc(OCC2c3cc(OC)c(OC)cc3CCN2C(=O)c2ccc(OC)cc2)cc1 (centres undefined) the results were HP1b binding inh -21.8%, G9a inh -47.5%[59 µM], BAZ2B inh inconclusive and JMJD2A Tudor inh -33.6%.
`COc1cc(/C=N/N(C)C2=NS(=O)(=O)c3ccccc32)cc(OC)c1OC` gave HP1b binding inh 34.6%, G9a inh 32.3%, Six1-Eya2 blk -83.0*, BAZ2B inh 9.4%, JMJD2A Tudor inh 2.5% and CtBP-E1A blk -91.9*.
